According to PubChem BioAssay AID1159580 (chemical genetic matrix, 2015):
Out of some 5,500 compounds screened, about 2,000 (36%) were called active. Inconclusive results (about 18%) are left out. Cut-off read from the data, not from the text of the source: active = normalized growth mostly below about 0.91 (no sharp cut-off); inconclusive = no clear call, values can overlap the other calls; inactive = mostly above about 0.92. The list shows a part of the results.

Assay: chemical genetic growth profiling, strain panel (AID 1159580);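 note: tested at 20 µM; growth read once vehicle control cultures reached saturation at 30 °C; 1 = growth at the plate median or of vehicle wells; lower values mean less growth of the strain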
Details: growth OD
[1] = S. cerevisiae deletion strains, locus YDR150W, strain NUM1, hits give low values
[2] = S. cerevisiae deletion strains, locus YNL322C, strain KRE1, hits give low values
[3] = S. cerevisiae deletion strains, locus YPL241C, strain CIN2, hits give low values

Measured: normalized growth

O=C(O)/C=C1\CCCc2ccccc2C1O (stereo unspecified)
inactive: S. cerevisiae deletion strains, locus YAL013W, strain DEP1, hits give low values 1.01 | S. cerevisiae deletion strains, locus YBR021W, strain FUR4, hits give low values 1.01 | S. cerevisiae deletion strains, locus YBR229C, strain ROT2, hits give low values 0.965 | S. cerevisiae deletion strains, locus YCL029C, strain bik1, hits give low values 0.982 | S. cerevisiae deletion strains, locus YDL035C, strain GPR1, hits give low values 0.993 | S. cerevisiae deletion strains, locus YDL074C, strain BRE1, hits give low values 0.96 | S. cerevisiae deletion strains, locus YDL101C, strain DUN1, hits give low values 0.988 | S. cerevisiae deletion strains, locus YDL134C, strain PPH21, hits give low values 0.992 | S. cerevisiae deletion strains, locus YDL185W, strain tfp1, hits give low values 0.945 | S. cerevisiae deletion strains, locus YDL192W, strain arf1, hits give low values 0.977 | S. cerevisiae deletion strains, locus YDR101C, strain arx1, hits give low values 0.993 | [1] 0.991 | S. cerevisiae deletion strains, locus YDR162C, strain NBP2, hits give low values 0.987 | S. cerevisiae deletion strains, locus YDR318W, strain mcm21, hits give low values 0.985 | S. cerevisiae deletion strains, locus YDR388W, hits give low values 0.989 | S. cerevisiae deletion strains, locus YDR502C, strain sam2, hits give low values 0.976 | S. cerevisiae deletion strains, locus YEL061C, strain CIN8, hits give low values 0.995 | S. cerevisiae deletion strains, locus YER110C, hits give low values 0.982 | S. cerevisiae deletion strains, locus YER155C, strain BEM2, hits give low values 1.01 | S. cerevisiae deletion strains, locus YER167W, strain BCK2, hits give low values 0.998 | S. cerevisiae deletion strains, locus YGL078C, strain dbp3, hits give low values 0.992 | S. cerevisiae deletion strains, locus YGL086W, strain mad1, hits give low values 0.991 | S. cerevisiae deletion strains, locus YGL248W, strain PDE1, hits give low values 0.979 | S. cerevisiae deletion strains, locus YGR078C, strain PAC10, hits give low values 1 | S. cerevisiae deletion strains, locus YGR135W, strain pre9, hits give low values 0.98 | S. cerevisiae deletion strains, locus YGR229C, strain SMI1, hits give low values 0.997 | S. cerevisiae deletion strains, locus YGR252W, strain gcn5, hits give low values 0.962 | S. cerevisiae deletion strains, locus YHR030C, strain SLT2, hits give low values 1.01 | S. cerevisiae deletion strains, locus YHR079C, strain IRE1 (second series), hits give low values 0.992 | S. cerevisiae deletion strains, locus YHR094C, strain hxt1, hits give low values 0.984 | S. cerevisiae deletion strains, locus YHR129C, strain ARP1, hits give low values 0.992 | S. cerevisiae deletion strains, locus YHR200W, strain rpn10, hits give low values 0.989 | S. cerevisiae deletion strains, locus YIL066C, strain RNR3, hits give low values 0.996 | S. cerevisiae deletion strains, locus YIL073C, strain SPO22, hits give low values 0.974 | S. cerevisiae deletion strains, locus YIL125W, strain kgd1, hits give low values 0.975 | S. cerevisiae deletion strains, locus YIR030C, strain dcg1, hits give low values 0.988 | S. cerevisiae deletion strains, locus YJL095W, strain BCK1, hits give low values 1.01 | S. cerevisiae deletion strains, locus YJL134W, strain LCB3, hits give low values 0.986 | S. cerevisiae deletion strains, locus YJL168C, strain set2, hits give low values 0.986 | S. cerevisiae deletion strains, locus YJL187C, strain SWE1 (second series), hits give low values 0.99 | S. cerevisiae deletion strains, locus YJR043C, strain POL32, hits give low values 0.998 | S. cerevisiae deletion strains, locus YJR075W, strain HOC1, hits give low values 0.985 | S. cerevisiae deletion strains, locus YKL009W, strain mrt4, hits give low values 0.955 | S. cerevisiae deletion strains, locus YKL068W, hits give low values 0.981 | S. cerevisiae deletion strains, locus YKL085W, strain MDH1 (second series), hits give low values 0.98 | S. cerevisiae deletion strains, locus YKL085W, strain MDH1, hits give low values 0.98 | S. cerevisiae deletion strains, locus YKL190W, strain CNB1, hits give low values 0.996 | S. cerevisiae deletion strains, locus YKR001C, strain vps1, hits give low values 0.978 | S. cerevisiae deletion strains, locus YLR039C, strain RIC1, hits give low values 0.944 | S. cerevisiae deletion strains, locus YLR058C, strain SHM2, hits give low values 0.988 | S. cerevisiae deletion strains, locus YLR102C, strain apc9, hits give low values 0.977 | S. cerevisiae deletion strains, locus YLR262C, strain YPT6, hits give low values 0.937 | S. cerevisiae deletion strains, locus YLR268W, strain sec22, hits give low values 0.984 | S. cerevisiae deletion strains, locus YLR330W, strain CHS5, hits give low values 0.998 | S. cerevisiae deletion strains, locus YLR342W, strain FKS1 (second series), hits give low values 0.983 | S. cerevisiae deletion strains, locus YLR371W, strain rom2, hits give low values 0.975 | S. cerevisiae deletion strains, locus YLR418C, strain cdc73, hits give low values 0.989 | S. cerevisiae deletion strains, locus YML016C, strain PPZ1, hits give low values 0.964 | S. cerevisiae deletion strains, locus YML032C, strain rad52, hits give low values 0.982 | S. cerevisiae deletion strains, locus YML124C, strain tub3, hits give low values 0.992 | S. cerevisiae deletion strains, locus YMR078C, strain ctf18, hits give low values 0.977 | S. cerevisiae deletion strains, locus YMR223W, strain ubp8, hits give low values 0.991 | S. cerevisiae deletion strains, locus YMR263W, strain SAP30, hits give low values 0.952 | S. cerevisiae deletion strains, locus YMR307W, strain GAS1, hits give low values 0.991 | S. cerevisiae deletion strains, locus YNL067W, strain RPL9B, hits give low values 0.998 | S. cerevisiae deletion strains, locus YNL128W, strain TEP1, hits give low values 0.976 | S. cerevisiae deletion strains, locus YNL153C, strain GIM3, hits give low values 0.998 | S. cerevisiae deletion strains, locus YNL233W, strain BNI4, hits give low values 1.01 | S. cerevisiae deletion strains, locus YNL250W, strain rad50, hits give low values 0.979 | S. cerevisiae deletion strains, locus YNL271C, strain bni1, hits give low values 0.987 | S. cerevisiae deletion strains, locus YNL298W, strain CLA4, hits give low values 0.964 | S. cerevisiae deletion strains, locus YNL307C, strain MCK1, hits give low values 0.986 | [2] 0.986 | S. cerevisiae deletion strains, locus YNR052C, strain pop2, hits give low values 0.989 | S. cerevisiae deletion strains, locus YOL006C, strain TOP1, hits give low values 0.983 | S. cerevisiae deletion strains, locus YOL012C, strain htz1 0.943 | S. cerevisiae deletion strains, locus YOL147C, strain pex11, hits give low values 0.991 | S. cerevisiae deletion strains, locus YOR061W, strain CKA2, hits give low values 0.974 | S. cerevisiae deletion strains, locus YOR069W, strain VPS5, hits give low values 1 | S. cerevisiae deletion strains, locus YOR136W, strain idh2, hits give low values 0.995 | S. cerevisiae deletion strains, locus YOR144C, strain elg1, hits give low values 0.991 | S. cerevisiae deletion strains, locus YOR184W, strain ser1, hits give low values 0.985 | S. cerevisiae deletion strains, locus YOR316C, strain cot1, hits give low values 0.975 | S. cerevisiae deletion strains, locus YPL055C, strain LGE1, hits give low values 0.971 | [3] 0.997 | S. cerevisiae deletion strains, locus YPR119W, strain clb2, hits give low values 0.995 | S. cerevisiae deletion strains, locus YPR141C, strain kar3, hits give low values 0.964 | S. cerevisiae deletion strains, locus YPR163C, strain tif3, hits give low values 0.99 | S. cerevisiae deletion strains, locus YPR167C, strain met16, hits give low values 0.987 | S. cerevisiae deletion strains, strain wtn01, hits give low values 0.98 | S. cerevisiae strains, strain wild type, hits give low values 0.991

Nc1ncnc2c1nc(Sc1ccc(Cl)cc1)n2C1OC2COP(=O)(O)O[C@@H]2[C@@H]1O (stereo partly specified)
inactive: S. cerevisiae deletion strains, locus YAL040C, strain CLN3, hits give low values 0.98 | [1] 0.999 | S. cerevisiae deletion strains, locus YDR363W, strain ESC2, hits give low values 1.01 | S. cerevisiae deletion strains, locus YER002W, strain NOP16, hits give low values 0.984 | S. cerevisiae deletion strains, locus YNL175C, strain NOP13, hits give low values 1.01 | S. cerevisiae deletion strains, locus YNL197C, strain WHI3, hits give low values 1.02 | S. cerevisiae deletion strains, locus YNL224C, strain SQS1, hits give low values 0.995 | [2] 0.996 | S. cerevisiae deletion strains, locus YOR083W, strain WHI5 (second series), hits give low values 1.02 | [3] 1
